High-throughput results (PubChem)
Shown are actives, neighbours in structure and some others; about 2.3% of the full set was active somewhere.
aSyn UTR inh: MLPCN primary screen, SNCA 5' untranslated region. alpha-synuclein 5'UTR reporter, inhibitor activity. inhibition, % (tested at 7.5 µM). hit rate 0.82% among 300,000; in the data active means inhibition above about 60%;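 further: H4 neuroglioblastoma cells stably carrying SNCA 5'UTR luciferase fusion; 0% = DMSO wells and 100% = positive control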
Shn3 3UTR inh: reduction of Shn3 3'UTR firefly luciferase signal, primary screen, Schnurri-3 inhibitor project, cell-based, Clone20 osteoblasts, set 2; Clone20 osteoblast Shn3 3'UTR firefly luciferase, 24 h; inhibition, % at 12.5 µM; hit rate 0.52% among 360,000;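 active means mean inhibition of at least 75% with every replicate also reaching 75%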;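 further: 0% = median of neutral control wells and 100% = pilot-screen positive control compound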
Gli-Sufu antag: Gli-Sufu pathway antagonists, primary screen, luciferase luminescence, Sufu-KO-LIGHT cells, uHTS; AID 588413, 2011; hit rate 0.74% among 340,000; inhibition, % at 5 µM; Sufu-KO-LIGHT fibroblasts, Gli luciferase reporter luminescence;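 active means inhibition above about 55%, limit read from the data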;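 further: 0% = DMSO-treated cells and 100% = wells with medium but no cells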
697 NFkB inh: inhibitors of PMA/ionomycin-induced NF-kB reporter, 697 cells, primary screen, B-cell NF-kB inhibitor project, cell-based, luminescence, uHTS | 697 B-cell NF-kB luciferase reporter, 16 h | inhibition, % at 4 µM | hit rate 0.33% among 330,000 | AID 435022, 2010; in the data active means inhibition above about 35%
TAG inh: inhibitors of triacylglycerol accumulation, primary screen, cell-based, uHTS, fluorescence, H9c2. H9c2 cells, Nile Red lipid (TAG) fluorescence; cells loaded with 200 µM oleic acid. inhibition, % at 12.5 µM. hit rate 0.66% among 230,000;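 active means pattern-corrected inhibition of lipid staining of at least 50% with the nuclear-stain viability signal not falling by more than 50%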;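 further: 0% = DMSO wells and 100% = triacsin C control wells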
Jurkat NFkB inh: inhibitors of induced NF-kB luciferase reporter, primary screen, TCR NF-kB activation inhibitor project, cell-based, luminescence, uHTS; Jurkat, PMA/ionomycin-induced NF-kB luciferase reporter; hit rate 0.53% among 330,000; inhibition, % at 4 µM; AID 435003, 2010; in the data active means inhibition above about 50%
Gli-Sufu confirm: Gli-SUFU pathway antagonists, confirmation, single concentration, luciferase luminescence, Sufu-KO-LIGHT cells; shares compounds with Gli-Sufu antag; Gli luciferase reporter; inhibition, % at 5 µM; hit rate 40% among 2,500;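 active means mean inhibition at 5 µM reaching about 45%, limit read from the data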;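 further: plate controls were DMSO-treated cells for no effect and wells lacking cells for full effect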
Gli cytotox: cytotoxicity in Sufu-KO-LIGHT cells, confirmation, cytotoxicity control for Gli-SUFU antagonist project, cell-based, ATP luminescence, single concentration. shares compounds with Gli-Sufu antag. cytotoxicity, % at 5 µM. hit rate 32% among 2,500. AID 651994, 2013;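 active means mean cytotoxicity at 5 µM above about 25%, limit read from the data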;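 further: cells exposed to compound overnight for roughly 16 to 18 hours; plate controls were DMSO wells with cells for no effect and medium without cells for full effect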
Wnt3a cs: Wnt3a reporter signal inhibition, confirmation, counter-screen for Gli-SUFU antagonist project, Wnt-LIGHT cells, luminescence, single concentration; shares compounds with Gli-Sufu antag; AID 651995, 2013; inhibition, % at 6.25 µM; hit rate 20% among 2,500; Wnt3a-driven luciferase reporter;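 active means mean inhibition above about 25%, limit read from the data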
Numbers without * were called inactive; . = not tested or not shown; ! = a repeat was not active.

SMILES	aSyn UTR inh	Shn3 3UTR inh	Gli-Sufu antag	697 NFkB inh	TAG inh	Jurkat NFkB inh	Gli-Sufu confirm	Gli cytotox	Wnt3a cs
COc1ccc(CC(=O)Nc2cccc(S(=O)(=O)N3CCCCCC3)c2)cc1OC	-2	90*	53	.	.	.	49*	26*	22
CC1CCN(Cc2c(C(=O)N3CCc4ccccc4C3)nc3ccc(Cl)cn23)CC1	12	14	51	0	.	0	21	33*	-43
COc1ccc(NC(=O)c2ccc(CNc3c(NC4CCCCC4)c(=O)c3=O)cc2)cc1OC	-2	-18	59*!	15	9	5	10	-6	-4
Cc1nc2ccccc2c2oc(C(=O)N3CCN(c4ccc([N+](=O)[O-])cc4)CC3)cc12	11	43	59*	-13	.	5	29	28*	-84
CCOC(=O)N1CCC(NC(=O)C2CCCN(Cc3nc(-c4cccc(Cl)c4)oc3C)C2)CC1 (stereo not drawn)	7	84	54	-8	-12	18	60*	34*	-9
CCCCCCN(C(=O)CCCN1C(=O)NC(c2ccc(-c3ccccc3)cc2)C(C(=O)OCc2ccccc2)=C1C)C(C)C(=O)NCCCC (stereo not drawn)	.	22	-3	15	38	.	.	.	.
CCCC1C(=O)Nc2ccccc2N1C(=O)c1cccc(C)c1 (stereo not drawn)	11	13	71*	7	.	-13	16	17	-1
CN1C=CC(=C2C(=O)c3ccccc3C2=O)C=C1	14	.	.	-117	.	-75	.	.	.
C=C(C)c1cccc(C(C)(C)NC(=O)Nc2ccc(OC)cc2)c1	-11	4	2	4	.	19	.	.	.
COc1ccc(-c2c(NC(C)=O)n(C)c3ccccc3c2=O)cc1	-1	0	100*	8	.	7	11	22	-22
NC(=O)c1ccc(N2CCN(S(=O)(=O)c3cccs3)CC2)c([N+](=O)[O-])c1	.	85	56*	-8	-22	-17	65*	14	36*
CCOC(=O)/C(C#N)=C/c1cc(C)n(-c2ccc(C)cc2)c1C	-130	-24	7	-154	.	-130	.	.	.
COCCn1c(SCc2nc3ccccc3c(=O)[nH]2)nc2ccccc2c1=O	39	5	-4	-10	5	6	.	.	.
NNC(=O)c1cc(-c2cccs2)nc2ccccc12	-2	-1	13	-3	12	3	.	.	.
COC(=O)c1ccc(-c2ccc(OC)c([C@H]3[C@H]4C=CC[C@@H](C)[C@@H]4C(=O)N3Cc3ccccc3)c2)cc1	34	3	54	31	-25	-23	50*	38*	-2
CCCC(=O)N1CCN(S(=O)(=O)c2cc(Cl)ccc2OC)CC1	3	-18	55*	0	-17	-1	5	11	-3
COc1ccc(NS(=O)(=O)c2ccc(NC(=O)c3ccc(CN4CCOCC4)cc3)cc2)cc1	1	50	57*	-52	-21	28	28	13	3
Cc1ccc(NC(=S)Nc2ccc(OC(F)F)c(Cl)c2)cc1Cl	3	19	56*	.	.	.	5	-2	-19
COc1ccccc1N1C(C)=CC(=C(C#N)c2nc3ccccc3s2)C=C1C	5	7	53	-34	.	-4	54*	11	38*
COc1ccc(-c2nc(NC(=O)Cn3c(=O)oc4ccccc43)sc2C)cc1	-70	39	3	-24	.	-14	.	.	.
Cc1ccc(S(=O)(=O)c2ccc(C)cc2)cc1	-5	1	7	-2	.	11	.	.	.
Cc1onc(-c2ccccc2)c1-c1nnc(-c2ccccc2C(F)(F)F)o1	-1	9	1	7	13	-6	.	.	.
CCCCn1c(N)c(N(CC(C)C)C(=O)c2cc(-c3ccc(OC)cc3)nc3ccccc23)c(=O)[nH]c1=O	.	20	7	.	-3	.	.	.	.
O=C(CNc1ccccc1)N/N=C/c1ccc2c(c1)OCO2	-28	-18	-15	-16	.	-14	.	.	.
O=C(CSc1ccc2nnc(-c3cccnc3)n2n1)NCc1ccco1	-8	3	82*	0	-2	2	13	17	-10
SMILES	aSyn UTR inh	Shn3 3UTR inh	Gli-Sufu antag	697 NFkB inh	TAG inh	Jurkat NFkB inh	Gli-Sufu confirm	Gli cytotox	Wnt3a cs
CC(=NNC(=S)N1CCN(c2ccccn2)CC1)c1ccccn1	.	4	9	.	4	.	.	.	.
CC(=O)Nc1cccc(OCCCNS(=O)(=O)c2ccc(F)cc2)c1	.	-6	0	0	-6	8	.	.	.
Cc1ccc(-c2c[n+](Cc3ccc(Cl)c(Cl)c3)c3n2CCC3)cc1	20	57	85*	-31	.	11	80*	26*	-14
CC#CCc1cc2ccccc2c(=O)o1	-45	4	3	8	.	-1	.	.	.
COc1ccc(C(=O)C(CN2CCOCC2)c2ccccc2)cc1F (stereo not drawn)	-108	33	55	.	39	.	17	1	19
CCCn1c(/C=N/Nc2nc3ccccc3[nH]2)nc2ccccc21	.	74	-2	.	1	.	.	.	.
CCCCNC(=S)N(C)/N=C/c1ccc2c(c1)OCO2	23	5	99*	-23	5	-30	21	23	8
CCOc1ccc(Br)cc1S(=O)(=O)Nc1cccc(S(=O)(=O)Nc2ccccc2C(=O)O)c1	.	-5	55*	2	-4	-6	20	19	-11
CCOC(=O)c1sc(NC(=S)NC(=O)c2ccccc2)c(C(=O)OCC)c1C	13	12	18	-45	.	4	.	.	.
Cc1ccc(C(=O)CCNc2ccc(Br)cc2)o1	-99	-19	-54	-76	6	-51	.	.	.
CCn1c(CCC(N)=O)nnc1SCC(=O)Nc1cccc(S(=O)(=O)N2CCCC2)c1	.	-3	3	10	16	0	.	.	.
